# Literature values as cited in PubChem BioAssay AID977611.
# Screen size: about 3,900 compounds; about 3,900 (100%) were called active. No cut-off is given here; in the data, nearly all actives have Kd up to about 4200 µM. The set was probably picked from earlier hits. The list shows a part of the results. *1 amine or outer side, *2 acyl side, *3 side chain or, on linkers, in order; H or OH if unused. Where a SMILES comes first, the peptide text is derived from it. Non-standard residues stand in square brackets, D forms with d. Square brackets hold non-standard residues; d marks the D form. Residues, ends and D or L forms follow the SMILES beside them. Bridges are numbered along the chain shown (N, C = ends). Peptide text beside a SMILES is read from it. [ ]: non-standard residue; d: D form. The star is where a group is joined. X1 = C[C@@](/C=C/CC=[*:3])(N[*:1])C(=O)[*:2]; Orn(CH(NH2)2) = NC(N)NCCC[C@H](N)C(=O)O; S5 = C=CCCC[C@](C)(N)C(=O)O; ΔPro = O=C(O)[C@@H]1C=CCN1; Butyryl = CCCC(=O)*
# Experiment: PubChem AID 977611
# Conditions: PDB protein-ligand complexes, literature Kd
compound,measurement,setting,value
CN1CC/C=C/CCCCCC(=O)Cc2c(Cl)c(O)cc(O)c2C1=O,Kd,"protein: Hsp90 N-terminal domain, PDB entry 4ce2",144 µM (active)
CN1CC/C=C/CCCCCCC(=O)Cc2c(Cl)c(O)cc(O)c2C1=O,Kd,"protein: Hsp90 N-terminal domain, PDB entry 4ce1",41.8 µM (active)
CN1CCC/C=C\CCCC(=O)Cc2c(Cl)c(O)cc(O)c2C1=O,Kd,"protein: Hsp90 N-terminal domain, PDB entry 4ce3",110 µM (active)
O=c1cc(-c2ccc(O)cc2)oc2ccccc12,Kd,"protein: Tankyrase-2, PDB entry 4kzq",0.788 µM (active)
CC[C@H](C)[C@H](N)C(=O)N[C@H](C(=O)NCC(=O)NCC(=O)N[C@@H](Cc1ccc(O)cc1)C(=O)N1CCC[C@H]1C(=O)N[C@@H](Cc1c[nH]c2ccccc12)C(=O)N[C@@H](Cc1c[nH]c2ccccc12)C(=O)N[C@@H](CCSC)C(=O)O)C(C)C (H-IVGGYPWWM-OH),Kd,"protein: Hepatocyte growth factor HGF-Beta V495, PDB entry 4o3t",43 µM (active)
CC(C)C[C@H](NC(=O)[C@@H]1CCCN1C(=O)[C@H](CO)NC(=O)[C@H](Cc1ccc(O)cc1)NC(=O)[C@@H](NC(=O)[C@H](Cc1c[nH]c2ccccc12)NC(=O)[C@H](CO)NC(=O)[C@H](CCCNC(N)N)NC(=O)[C@H](CCC(=O)O)NC(=O)[C@H](CC(=O)O)NC(=O)[C@@H](NC(=O)[C@@H]1C=CCN1C(=O)[C@H](Cc1ccccc1)NC(=O)[C@@H](N)Cc1ccc(O)cc1)[C@@H](C)O)C(C)C)C(=O)N[C@@H](Cc1c[nH]cn1)C(=O)O (H-YF[ΔPro]TDE[Orn(CH(NH2)2)]SWVYSPLH-OH),Kd,"protein: clathrin adaptor AP-2 complex subunit beta-1, PDB entry 3h1z",22 µM (active)
CC(C)C[C@H](NC(=O)[C@H](Cc1ccc(O)cc1)NC(=O)[C@H](CO)NC(=O)CNC(=O)[C@H](Cc1ccc(O)cc1)NC(=O)[C@@H]1CCCN1C(=O)[C@H](Cc1ccc(O)cc1)NC(=O)[C@H](Cc1c[nH]c2ccccc12)NC(=O)[C@@H](NC(=O)[C@@H](N)CCCNC(N)N)C(C)C)C(=O)N[C@H](C(=O)N[C@@H](C)C(=O)N[C@@H](CO)C(=O)NCC(=O)N[C@@H](CO)C(=O)O)[C@@H](C)O (H-[Orn(CH(NH2)2)]VWYPYGSYLTASGS-OH),Kd,"protein: Concanavalin A(ConA), PDB entry 1jyc",46 µM (active)
CC[C@H](C)[C@H](NC(=O)[C@@H]1CCCN1C(=O)CNC(=O)[C@H](CC(N)=O)NC(=O)[C@@H]1CCCN1C(=O)[C@H](CO)NC(=O)[C@H](Cc1ccccc1)NC(=O)[C@H](CC(C)C)NC(=O)[C@H](Cc1ccc(O)cc1)NC(=O)[C@@H](N)CC(N)=O)C(=O)N[C@@H](C)C(=O)N[C@@H](CCCNC(N)N)C(=O)N[C@@H](C)C(=O)N[C@@H](Cc1c[nH]c2ccccc12)C(=O)O (H-NYLFSPNGPIA[Orn(CH(NH2)2)]AW-OH),Kd,"protein: Ephrin type-B receptor 4, PDB entry 2bba",0.07 µM (active)
CC[C@H](C)[C@@H]1NC(=O)[C@@](C)(NC(=O)[C@H](CCC(N)=O)NC(=O)[C@@H]2CCCN2C(=O)[C@H](Cc2c[nH]c3ccccc23)NC(=O)[C@@H](N)CCCNC(N)N)CCC/C=C\C/C=C/[C@@](C)(C(=O)N[C@@H](Cc2c[nH]cn2)C(=O)N[C@H](C(=O)N[C@@H](CCCNC(N)N)C(=O)N[C@@H](CCCNC(N)N)C(=O)N[C@H](C(=O)N[C@@H](Cc2c[nH]c3ccccc23)C(=O)O)C(C)C)C(C)C)NC(=O)[C@H](CC(=O)O)NC(=O)[C@H](CC(C)C)NC1=O (H-[Orn(CH(NH2)2)]WPQ[S5]ILD[X1]HV[Orn(CH(NH2)2)][Orn(CH(NH2)2)]VW-OH; staple (Z) 5-9),Kd,"protein: Catenin beta-1, PDB entry 4djs",0.013 µM (active)
CC[C@H](C)[C@H](NC(=O)[C@@H]1CCCN1C(=O)CNC(=O)[C@H](C)N)C(=O)N[C@@H](CO)C(=O)N[C@@H](CC(C)C)C(=O)N[C@@H](CC(N)=O)C(=O)N[C@@H](Cc1c[nH]c2ccccc12)C(=O)N[C@@H](Cc1ccccc1)C(=O)N[C@@H](CCC(=O)O)C(=O)N[C@@H](CCC(=O)O)C(=O)N[C@@H](CC(C)C)C(=O)N[C@@H](CO)C(=O)N[C@@H](C)C=O (H-AGPISLNWFEELSA-aldehyde),Kd,"protein: Partner and localizer of BRCA2, PDB entry 3eu7",0.66 µM (active)
C[C@H](N)C(=O)N[C@@H](CCCN=C(N)N)C(=O)N[C@H](C(=O)N[C@@H](CCCCN)C(=O)N[C@@H](CCC(N)=O)C(=O)N[C@H](C(=O)N[C@@H](C)C(=O)N[C@@H](CCCN=C(N)N)C(=O)N[C@@H](CCCCN)C(=O)N[C@@H](CO)C(=O)N[C@H](C(=O)NCC(=O)O)[C@@H](C)O)[C@@H](C)O)[C@@H](C)O,Kd,"protein: histone acetyltransferase Hat1p/Hat2p/H4 peptide complex, PDB entry 4psx",0.34 µM (active)
H-GCARSEG-OH,Kd,"protein: WD repeat-containing protein 5, WDR5, PDB entry 4es0",0.103 µM (active)
CCCC(=O)NCCCC[C@H](NC(=O)[C@]1([C@@H](C)O)N[C@@](O)([C@@H](N)CCCN=C(N)N)O1)C(=O)N[C@@H](CCC(N)=O)C(=O)N[C@H](C(=O)N[C@@H](C)C(=O)N[C@@H](CCCN=C(N)N)C(=O)O)[C@@H](C)O (H-[X1]K(Butyryl)QTAR-OH),Kd,"protein: NAD-DEPENDENT PROTEIN DEACETYLASE SIRTUIN-3, MITOCHONDRIAL Sirt3, PDB entry 4v1c",25.1 µM (active)
H-TKQTARK(Ac)S-NH2,Kd,"protein: Protein AF-9 AF9 YEATS, PDB entry 4tmp",3.7 µM (active)
C[C@H](N)C(=O)N[C@@H](C)C(=O)N[C@@H](C)C(=O)N[C@@H](C)C(=O)N[C@@H](C)C(=O)N[C@@H](C)C(=O)N[C@@H](C)C(=O)N[C@@H](C)C(=O)N[C@@H](C)C(=O)N[C@@H](C)C(=O)O,Kd,"protein: Transportin 1 (Trn1), PDB entry 2z5o",1 µM (active)
